Screens (PubChem)
Most compounds without a hit are left out; they make up all but 2.3% or so of the library.
M1 antag = antagonists of human M1 muscarinic receptor | CHO-K1 hM1, Fluo-8 calcium fluorescence, ACh EC80 antagonist | inhibition, % at 3 µM | 1.3% of 360,000 active | P11229;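 active means percent inhibition above its own plate's cutoff, namely the mean of that plate's compound wells plus 3 SD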;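 further: peak over basal fluorescence ratio during 140 s after agonist addition; 0% = ACh EC80 plus DMSO and 100% = DMSO alone without agonist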
Target sequence (P11229 whole entry, looked up): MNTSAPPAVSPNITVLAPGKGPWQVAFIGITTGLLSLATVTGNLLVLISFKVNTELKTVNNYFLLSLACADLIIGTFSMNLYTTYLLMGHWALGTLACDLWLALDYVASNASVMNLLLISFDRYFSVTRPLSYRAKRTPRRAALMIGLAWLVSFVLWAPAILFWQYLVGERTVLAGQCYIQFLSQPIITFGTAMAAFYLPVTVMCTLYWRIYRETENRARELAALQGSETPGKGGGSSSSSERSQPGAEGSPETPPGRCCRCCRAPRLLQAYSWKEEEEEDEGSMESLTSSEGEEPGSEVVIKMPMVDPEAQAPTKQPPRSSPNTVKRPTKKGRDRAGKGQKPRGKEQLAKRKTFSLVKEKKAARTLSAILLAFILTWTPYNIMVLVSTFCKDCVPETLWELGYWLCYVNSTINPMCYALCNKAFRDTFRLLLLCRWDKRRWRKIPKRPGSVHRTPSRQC
CHRM1 agonist = activates human CHRM1 receptor; P11229; CHO-K1 hM1, Fluo-8 calcium fluorescence, agonist mode; 0% DMSO, 100% acetylcholine EC100; activation, % at 3 µM; 0.33% of 360,000 active; AID 588814;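 active means activation above the run's mean compound activation plus 3 SD, cut at about 16% in these data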;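 further: peak over basal fluorescence ratio within a 140 s kinetic read after compound addition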
M1 PAM parental = M1 PAM counterscreen hit in parental CHO-K1 cells; ATP EC20, Fluo-8 calcium fluorescence; 0% at ATP EC20, 100% at ATP max; activation, % at 3 µM; 0.02% of 360,000 active; AID 602247;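 active means activation above the run cutoff, the mean activation of all test compounds plus 3 SD, cut at about 40% in these data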;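 further: peak over basal fluorescence ratio in a 140 s read after ATP addition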
M1 ag parental = counter-screen for M1 agonists: effect in parental CHO-K1 cells | 0.48% of 360,000 active | AID 602248 | activation, % at 3 µM | Fluo-8 calcium fluorescence; scaled to maximal ATP response, vehicle zero; in the data active means activation above about 15%;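 further: untransfected CHO-K1 host cells lacking M1 receptor as counterscreen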
M1 PAM = human CHRM1 positive allosteric modulation. P11229. CHO-K1 hM1, Fluo-8 calcium fluorescence, ACh EC20; 0% = ACh EC20, 100% = maximal ACh. activation, % at 3 µM. 0.088% of 360,000 active; in the data active means activation above about 19%, passing the limit was not always enough
CHO-K1 Ca antag = nonselective inhibitor or artifact in parental CHO-K1 cells. ATP-induced calcium, Fluo-8 fluorescence. inhibition, % at 3 µM. 0.6% of 360,000 active. AID 602250;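 active means inhibition above a per-plate cutoff, the plate's mean sample inhibition plus 3 SD, cut at about 24% in these data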;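 further: 0% = DMSO plus EC80 ATP and 100% = DMSO alone without ATP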
An asterisk follows results filed as active.

Screening CCCc1ccc(C(O)c2ncc(-c3ccccc3F)[nH]2)cc1 (stereo unspecified) returned M1 antag -16.1, CHRM1 agonist -0.2, M1 PAM parental 5.8, M1 ag parental 0.8, M1 PAM 3.8 and CHO-K1 Ca antag -10.3.
For CC(C)c1c(C(=O)N/N=C/c2cccs2)nnn1-c1nonc1N the results were M1 antag 9.2, CHRM1 agonist 33.6*, M1 PAM parental -9.6, M1 ag parental 33.1*, M1 PAM -5.8 and CHO-K1 Ca antag 3.0.
For Cc1cccc(C)c1OCc1cc(C(=O)N2CCC(c3ccncc3)CC2)no1 the results were M1 antag 29.2*, CHRM1 agonist -0.8, M1 PAM parental 6.0, M1 ag parental 11.3, M1 PAM -13.7 and CHO-K1 Ca antag 9.9.
`COc1ccccc1NC(=S)NCC1CCCO1` (stereo unspecified) gave M1 antag 4.6, CHRM1 agonist -2.9, M1 PAM parental -14.4, M1 ag parental -0.6, M1 PAM -1.6 and CHO-K1 Ca antag 24.4*.
`Cc1c(Cl)cccc1NC(=S)N(CCCN1CCOCC1)Cc1ccco1` gave M1 antag 48.3*, CHRM1 agonist -6.1, M1 PAM parental -5.5, M1 ag parental 0.9, M1 PAM -25.4 and CHO-K1 Ca antag -9.1.
Screening COc1ccc(NC(=O)Cn2nnc(C(=O)NCCc3ccccc3)c2N)cc1 returned M1 antag -4.8, CHRM1 agonist -3.7, M1 PAM parental 15.1, M1 ag parental 18.8*, M1 PAM 11.3 and CHO-K1 Ca antag 2.9.
For CCN1CCN(c2ccc(NC(=O)c3ccco3)cc2Cl)CC1 the results were M1 antag 16.7, CHRM1 agonist -11.7, M1 PAM parental 3.1, M1 ag parental -0.2, M1 PAM -10.5 and CHO-K1 Ca antag 0.1.
Screening COc1cccc(OCCCCN2CCCCC2)c1 returned M1 antag 8.4, CHRM1 agonist -8.6, M1 PAM parental 20.2, M1 ag parental 1.0, M1 PAM -10.6 and CHO-K1 Ca antag -14.0.
For COCCCN1C(=O)C(CC(=O)NCc2ccco2)CC(C(=O)N(C(C)C)C(C)C)=C1C (stereo unspecified) the results were M1 antag 0.1, CHRM1 agonist -4.8, M1 PAM parental 7.9, M1 ag parental 2.8, M1 PAM 2.6 and CHO-K1 Ca antag 13.2.
OC(c1ccc(F)cc1)c1nc(-c2cc3ccccc3o2)cs1 (stereo unspecified) was read as M1 antag 4.3, CHRM1 agonist 10.0, M1 PAM parental -11.1, M1 ag parental 6.9, M1 PAM -14.0 and CHO-K1 Ca antag 6.2.
Screening CN(C)/C=N/NC(=O)c1ccc(Cl)cc1 returned M1 antag 3.8, CHRM1 agonist -6.7, M1 PAM parental 21.4, M1 ag parental 3.5, M1 PAM -0.3 and CHO-K1 Ca antag -5.8.
`COc1ccc(OCC(O)CN(C2CCCCC2)C2CCCCC2)cc1` (stereo unspecified) gave M1 antag -0.6, CHRM1 agonist -3.4, M1 PAM parental -4.6, M1 ag parental -0.1, M1 PAM 6.3 and CHO-K1 Ca antag 25.5*.
Screening CCC(C)(C#CCN1CCCCC1)OCCC#N (stereo unspecified) returned M1 antag 69.0*, CHRM1 agonist -12.2, M1 PAM parental 11.2, M1 ag parental 0.4, M1 PAM -25.8 and CHO-K1 Ca antag -2.3.
Screening Cc1cccc(S(=O)(=O)NC(=O)C2(C)CCN2C(=O)c2ccccc2)c1 (stereo unspecified) returned M1 antag -12.5, CHRM1 agonist -3.5, M1 PAM parental 8.4, M1 ag parental -0.1, M1 PAM 9.0 and CHO-K1 Ca antag -2.1.
NC1=NC2(CCN(Cc3ccccc3)CC2)n2c(nc3ccccc32)N1 was read as M1 antag -3.0, CHRM1 agonist -6.2, M1 PAM parental -8.1, M1 ag parental -0.6, M1 PAM -4.5 and CHO-K1 Ca antag 29.3*.
Screening CCC(C)NC(=O)c1c(N)n(/N=C/c2cccnc2)c2nc3ccccc3nc12 (stereo unspecified) returned M1 antag 0.3, CHRM1 agonist -0.6, M1 PAM parental -3.6, M1 ag parental -0.7, M1 PAM 14.4 and CHO-K1 Ca antag 25.1*.
`CC1=CC2C(C(O)CC3(C)C2CC(C)C32OCOC23COCO3)C2(C)C/C(=C\O)C(=O)C=C12` (stereo unspecified) gave M1 antag -4.6, CHRM1 agonist -7.9, M1 PAM parental 1.4, M1 ag parental 0.5, M1 PAM -3.0 and CHO-K1 Ca antag 0.8.
